MCF10A rereplic: DNA re-replication induction in MCF 10a cells | MCF 10A DNA re-replication, Hoechst nuclear intensity, 48 h | Potency, µM (top dose mostly 46.1 µM), actives largely listed as activators | 2.9% of 350,000 active; further: nearly all actives have a fitted effect of over 50% in size
RORgamma inh: ROR gamma (mouse) transcription inhibition; P51450; Potency, µM (top dose mostly 53.6 µM), most hits filed as inhibitors; Drosophila S2 Gal4-RORgamma UAS-luciferase reporter, 20 h; 5.4% of 310,000 active; further: nearly all actives have a fitted effect of over 60% in size
Target sequence (P51450 whole entry, looked up, the tested form may be a part): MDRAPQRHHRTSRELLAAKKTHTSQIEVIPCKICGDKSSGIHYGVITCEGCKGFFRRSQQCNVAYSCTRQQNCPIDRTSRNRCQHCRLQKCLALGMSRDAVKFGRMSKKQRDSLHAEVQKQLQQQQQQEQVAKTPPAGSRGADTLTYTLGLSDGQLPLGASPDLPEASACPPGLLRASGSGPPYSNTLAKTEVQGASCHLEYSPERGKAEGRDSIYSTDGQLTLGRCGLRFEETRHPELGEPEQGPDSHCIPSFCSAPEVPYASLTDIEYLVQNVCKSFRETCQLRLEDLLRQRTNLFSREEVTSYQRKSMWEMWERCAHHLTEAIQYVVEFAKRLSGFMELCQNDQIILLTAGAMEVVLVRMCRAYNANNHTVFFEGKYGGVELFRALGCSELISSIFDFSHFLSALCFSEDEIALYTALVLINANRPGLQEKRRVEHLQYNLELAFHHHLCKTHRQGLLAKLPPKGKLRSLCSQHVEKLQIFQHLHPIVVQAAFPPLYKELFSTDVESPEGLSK
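Using a luciferase readout, inhibitors were identified by reduced reporter activity in Drosophila cells coexpressing a copper-inducible Gal4–ROR gamma fusion and UAS-driven Photinus luciferase, incubated 20 hr after 700 uM copper sulfate.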
KB-3-1 cytotox: KB-3-1 parental cell cytotoxicity; 1.4% of 400,000 active; KB-3-1 viability, CellTiter-Glo ATP luminescence, 72 h; Potency, µM (titrated, usually from 46.1 µM), actives largely listed as cytotoxic; further: nearly all actives have a fitted effect of over 60% in size
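Screening of KB-3-1 cells (DMEM, 10% FBS, phenol-red free) ran from lowest to highest compound concentration; after 72 h at 37 °C viability was read luminescently and curves fitted.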
KB-V1 MDR tox: kills drug-selected multidrug resistant KB-V1 cells. KB-V1 MDR cells viability, CellTiter-Glo, 72 h. 3.4% of 400,000 active. Potency, µM (titrated, usually from 46.1 µM), usual class: cytotoxic. AID 1347076; further: nearly all actives have a fitted effect of over 60% in size
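Cytotoxicity toward P-gp-expressing KB-V1 cells was determined as loss of CellTiter-Glo luminescence after 72 h at 37 degrees C. Compounds were tested in quantitative HTS format across a concentration range, with curves fitted to normalized data.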
SW480 rerep: DNA re-replication induction in SW480 cells. 1.8% of 340,000 active. SW480 DNA re-replication, Hoechst DNA content imaging, 48 h. AID 624297. Potency, µM (titrated, usually from 46.1 µM), usual class: activators; further: nearly all actives have a fitted effect of over 55% in size
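Cells (250 per well) received 23 nL compound or DMSO by pin tool and were kept 48 hr at 37 C, 5% CO2. Nuclei were then stained with Hoechst for 40 min and scanned for DNA content.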
VP16 counter: Gal4-VP16 reporter inhibition counter-screen | Drosophila S2 Gal4-VP16 UAS-luciferase, luminescence, 20 h | Potency, µM (series often up to 53.6 µM), usual class: inhibitors | AID 2546 | 3.5% of 310,000 active;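 further: Gal4-VP16 expression switched on by copper sulfate through the metallothionein promoter; nearly all actives have a fitted effect of over 50% in size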
Large screens that a line does not name were inactive. A selection: hits, their analogues and other compounds. The true share with any hit is near 10%. The call rests on the fitted dose curve; in most records, active means well fitted curve in the direction sought with a large enough effect; inconclusive means small, poorly fitted or top-dose-only effect, or another doubt; inactive means no such curve, though single readings can be large; an effect the other way counts as inactive or inconclusive.

CCC[C@@H]1C[C@@]1(CCC)C(NC(=O)c1cccs1)c1ccc(Cl)cc1 (stereo not given in full)	none (no result: MCF10A rereplic, KB-3-1 cytotox, KB-V1 MDR tox, SW480 rerep)
CC/C(=N\NC(=O)c1c[nH]c2ccccc12)c1cccs1	RORgamma inh inconclusive, KB-V1 MDR tox 16µM, VP16 counter inconclusive
Cc1ccc(NC(=S)Nc2ccc3[nH]c(=O)[nH]c3c2)cc1C	MCF10A rereplic inconclusive, RORgamma inh 11µM, VP16 counter inconclusive
O=C(Nc1ccc(Cn2nnc3ccccc32)cc1)c1ccco1	KB-3-1 cytotox 16.4µM, KB-V1 MDR tox 16.4µM, VP16 counter inconclusive
CC(C)(C)c1ccc(-c2cc(C(=O)NNC(=O)Nc3ccccc3)c3ccccc3n2)cc1	MCF10A rereplic inconclusive, RORgamma inh 1µM, KB-3-1 cytotox inconclusive, SW480 rerep inconclusive, VP16 counter inconclusive
O=c1c(-c2cc(F)cc(F)c2)nc2cnc(N3CCOCC3)nc2n1C1CC1	none (no result: MCF10A rereplic, KB-3-1 cytotox, KB-V1 MDR tox, SW480 rerep)
O=c1[nH]c(CSc2ncccn2)nc2c1cnn2-c1ccccc1	RORgamma inh inconclusive, KB-V1 MDR tox inconclusive
Cc1noc(C)c1C(=O)Nc1nnc(-c2ccccc2)s1	RORgamma inh 11µM, VP16 counter inconclusive
Cc1ccc2sc(-c3ccc(NC(=O)c4cc(-n5cnnc5)ccc4Cl)cc3)nc2c1	MCF10A rereplic 2.6µM, RORgamma inh inconclusive, KB-3-1 cytotox inconclusive, SW480 rerep 15µM, VP16 counter inconclusive
NC(=O)C1(Nc2ccc(Cl)cc2)CCCC1	none (no result: RORgamma inh, VP16 counter)
CCN(CC)S(=O)(=O)c1ccc(NC(=O)Nc2cccc(C(F)(F)F)c2)cc1	MCF10A rereplic inconclusive, RORgamma inh inconclusive, KB-3-1 cytotox 9.2µM, KB-V1 MDR tox 13µM, VP16 counter inconclusive
CNc1oc(-c2ccccc2Cl)nc1C#N	KB-3-1 cytotox inconclusive, KB-V1 MDR tox 21µM
CCOC(=O)c1c(C)n(-c2ccccc2)c2ccc(OC(=O)c3ccc(OCC)c(OCC)c3)cc12	KB-V1 MDR tox inconclusive (no result: MCF10A rereplic, RORgamma inh, SW480 rerep, VP16 counter)
Oc1c(CN2CCOCC2)ccc2ccccc12	KB-V1 MDR tox inconclusive
Fc1ccc(Nc2ncncc2-c2ccccc2C(F)(F)F)cc1	RORgamma inh inconclusive (no result: MCF10A rereplic, KB-3-1 cytotox, KB-V1 MDR tox, SW480 rerep)
CC(C)COc1ccc(C(=O)OCCN2CCCCC2)cc1	MCF10A rereplic inconclusive
COC(=O)C=P(c1ccccc1)(c1ccccc1)c1ccccc1	none (no result: MCF10A rereplic, KB-3-1 cytotox, KB-V1 MDR tox, SW480 rerep)
O=C(NCC(c1ccc(Cl)cc1)N1CCCCC1)c1ccccc1 (stereo not given)	none (no result: MCF10A rereplic, RORgamma inh, SW480 rerep, VP16 counter)
CCCN1CCN(c2cccc(Nc3nn4c(=O)c5ccccc5nc4s3)c2)CC1	KB-3-1 cytotox inconclusive (no result: MCF10A rereplic, RORgamma inh, SW480 rerep, VP16 counter)
CC1CCc2c(sc(NC(=O)c3ccccc3C(=O)O)c2C#N)C1 (stereo not given)	SW480 rerep inconclusive
CSCCC(NS(=O)(=O)c1ccc(Cl)cc1)C(=O)N1CCN(c2ccccc2)CC1 (stereo not given)	KB-V1 MDR tox 15µM (no result: RORgamma inh, VP16 counter)
Cc1ccccc1OCC(=O)NCC(=O)OC(c1ccccc1)c1ccccc1	none (no result: MCF10A rereplic, RORgamma inh, SW480 rerep, VP16 counter)
Cc1ccc(-c2csc(NC(=O)CSC3=NCCS3)n2)cc1	VP16 counter 12.6µM
COc1ccc(OCCn2cc(/C=N/NC(=O)c3ccncc3)c3ccccc32)cc1	RORgamma inh 5.01µM, KB-V1 MDR tox inconclusive, VP16 counter 8.91µM
CCc1cccc(NC(=O)Cn2cc(C=O)c3ccccc32)c1	RORgamma inh inconclusive, KB-3-1 cytotox inconclusive, KB-V1 MDR tox 21µM
COc1ccc(-c2nc(CSCC(=O)N3CCN(c4cccc(C)c4C)CC3)c(C)o2)cc1OC	KB-3-1 cytotox inconclusive (no result: MCF10A rereplic, RORgamma inh, SW480 rerep, VP16 counter)
Cc1cc2cc(C(c3nnnn3C3CCCC3)N(Cc3cccnc3)Cc3ccco3)c(=O)[nH]c2cc1C (stereo not given)	MCF10A rereplic inconclusive, SW480 rerep inconclusive
CC(C1CC1)N(Cc1ccccc1)C(=S)Nc1cccc(C(F)(F)F)c1 (stereo not given)	RORgamma inh 11µM, VP16 counter inconclusive
O=c1cc(-c2ccccc2)nc2cc(-c3ccco3)[nH]n12	RORgamma inh inconclusive
C=CCN(CC=C)C(=S)Nc1cc(Cl)ccc1OC	RORgamma inh inconclusive
COCC(=O)Nc1sc2c(c1C(=O)OC)CCCC2	none
COc1ccc(-c2cc(C(F)(F)F)nc(S(=O)(=O)CCCC(=O)Nc3cc(C)on3)n2)cc1OC	MCF10A rereplic 3.7µM, RORgamma inh 3.5µM, SW480 rerep inconclusive, VP16 counter inconclusive
CC(C)(C)SCCNC(=O)c1ccccc1	RORgamma inh inconclusive
CCc1nc2ccccc2c(C(=O)OCC(=O)Nc2cccc(S(=O)(=O)N3CCOCC3)c2)c1C	RORgamma inh inconclusive, KB-3-1 cytotox 21µM, KB-V1 MDR tox 6.5µM, SW480 rerep inconclusive, VP16 counter inconclusive
COc1ccc(CNCCC(c2ccc3c(c2)OCO3)c2ccccc2OC)cc1 (stereo not given)	KB-V1 MDR tox inconclusive (no result: MCF10A rereplic, RORgamma inh, SW480 rerep, VP16 counter)
O=C(NCc1cccnc1)/C(=C/c1ccc(Cl)cc1)NC(=O)c1ccccc1	none
COc1ccc(N2CCN(C(=O)c3ccc(SC)cc3OC)CC2)cc1	KB-V1 MDR tox inconclusive
Cc1oc(-c2cccc(Cl)c2)nc1CN1CCC(C(=O)NCCc2ccc(Cl)cc2)CC1	none (no result: MCF10A rereplic, RORgamma inh, SW480 rerep, VP16 counter)
CCn1c(SCc2cc(=O)[nH]c3ccccc23)nc2c1c(=O)n(C)c(=O)n2C	KB-V1 MDR tox 16µM (no result: RORgamma inh, VP16 counter)
CCn1c(SCc2nc3ccccc3[nH]2)nnc1-c1cccs1	KB-V1 MDR tox 8.2µM
Cc1sc2ncnc(SCC(=O)NC(=O)c3cccn3C)c2c1C	RORgamma inh 4.5µM
COc1ccc(NC(=O)Nc2cccc(OCc3cc(=O)n4cccc(C)c4n3)c2)c(OC)c1	none (no result: MCF10A rereplic, RORgamma inh, SW480 rerep, VP16 counter)
O=C(/C=C\Nc1cccc(F)c1)c1ccc2c(c1)OCO2	RORgamma inh inconclusive, VP16 counter 10µM
S=c1[nH]c(=S)c2[nH]cnc2[nH]1	KB-3-1 cytotox inconclusive (no result: MCF10A rereplic, RORgamma inh, SW480 rerep, VP16 counter)
COc1ccc(C2CC3(CC(C)(C)NC(=O)N3)Oc3cc(O)ccc32)cc1 (stereo not given)	RORgamma inh inconclusive
CCCC(C)NC(=O)c1cccc(Oc2ccccc2)c1 (stereo not given)	RORgamma inh 35µM, KB-3-1 cytotox inconclusive, KB-V1 MDR tox inconclusive
Cc1cc(OCC(O)CNC(C)c2ccccc2)ccc1C(C)C (stereo not given)	MCF10A rereplic inconclusive, RORgamma inh inconclusive, KB-3-1 cytotox inconclusive, KB-V1 MDR tox 16.4µM, SW480 rerep inconclusive
COC(=O)[C@@]12CCCCN1[C@H](c1ccc(-c3ccc4c(c3)OCO4)cc1)[C@H]1C(=O)N(C)C(=O)[C@H]12	MCF10A rereplic 3.66µM (no result: RORgamma inh, VP16 counter)
